Screening data as filed in PubChem.
Shown are actives, neighbours in structure and some others; about 8.7% of the full set was active somewhere.
VACV Venus inh: inhibitors of vaccinia virus (Venus reporter) | Vaccinia virus Venus reporter expression, fluorescence | Potency, µM (titrated, usually from 36.5 µM), inactives show at the top dose activity change, negative = inhibition, hits mostly inhibitors | hit rate 0.46% among 330,000 | AID 720580; calls by dose curve; tested in A549 cells; further: nearly all actives have a fitted effect of over 30% in size
VACV mCherry inh: inhibitors of vaccinia virus infection (mCherry reporter signal) | Vaccinia virus mCherry reporter infection, fluorescence | Potency, µM (titrated, usually from 36.5 µM), for the others: top-dose activity change, negative = inhibition, actives largely listed as inhibitors | hit rate 0.63% among 310,000 | AID 720579; calls by dose curve; tested in A549 cells; further: nearly all actives have a fitted effect of over 35% in size
Pf growth 48h: inhibits P. falciparum growth in the first generation, 48 h; P. falciparum luciferase growth in erythrocytes, 48 h; Potency, µM (top dose mostly 28.7 µM), without a hit: at the top dose activity change, negative = inhibition, usual class: inhibitors; hit rate 5.9% among 310,000; AID 504832
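First compound was added to culture medium, then infected red cells at 0.1% parasitemia and 2% hematocrit (final). After incubation at 37 C under 5% CO2, luciferase detection reagent was dispensed and light output recorded.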
AMA1 RON2 block: inhibitors of Plasmodium falciparum AMA1-RON2 interaction; AlphaScreen AMA1-biotinylated RON2 peptide binding; Potency, µM (series often up to 58.2 µM), inactives show at the highest dose activity change, negative = inhibition, usual class: inhibitors; AID 720542; hit rate 0.2% among 360,000;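 further: 0% = vehicle wells and -100% = peptide control; nearly all actives have a fitted effect of over 45% in size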
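AMA1 (3D7) with his tag at 25 nM final met compounds first, then biotinylated RON2 peptide at 25 nM; detection used donor plus acceptor beads, 10 µg/mL apiece, read by AlphaScreen after 30 min at room temperature.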
Pf growth 96h: P. falciparum growth inhibition at 96 hour, primary screen for plastid delayed-death inhibitors; P. falciparum luciferase reporter growth, 96 h; Potency, µM (top dose mostly 28.7 µM), inactives show at the highest dose activity change, negative = inhibition, hits mostly inhibitors; hit rate 6.9% among 320,000
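96 h incubation, 37 C, 5% CO2, of luciferase-reporter P. falciparum-infected RBCs (2% hematocrit, 0.05% parasitemia final) with test compounds; endpoint luminescence.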
* marks the source's active call; other numbers are inactive results; i = inactive; ? = inconclusive; · = not tested or not shown; ! = not active in a repeat; [ ] = remark or other dose. Unless noted, the call rests on the fitted dose curve; in most records, active means well fitted curve in the direction sought with a large enough effect; inconclusive means small, poorly fitted or top-dose-only effect, or another doubt; inactive means no such curve, though single readings can be large; an effect the other way counts as inactive or inconclusive. Unless noted, on the % scale 0 is the no-effect control and ±100 the full control effect; potency means the concentration at half of the fitted maximal effect.

SMILES | VACV Venus inh | VACV mCherry inh | Pf growth 48h | AMA1 RON2 block | Pf growth 96h
CC(=Nc1ccccc1)C1=C(O)CCCC1=O | 7% | i | 2% | 11% | 12µM*
Cc1ccc(S(=O)(=O)N2CCC(=O)N([C@H](COCc3cccc(C(F)(F)F)c3)C(C)C)CC2)cc1 | -7% | -7% | · | -5% | ·
Cc1ccc(S(=O)(=O)N2CCOCC2)cc1C(=O)OCC(=O)N(Cc1ccccc1)C(C)C | -19% | 0% | 15µM* | 18% | ?
CC(=O)c1cccc(NC(=O)C2CCCN(c3nnc(-n4cccc4)s3)C2)c1 (stereo not drawn) | -8% | -6% | · | · | ·
COc1ccc(S(=O)(=O)N2CCC3(CC2)OCCN3S(=O)(=O)c2ccc(C)cc2)cc1OC | -19% | -17% | -2% | -20% | 7%
O=C(O)CSc1nnc(-c2ccco2)o1 | -10% | -16% | 38% | 14% | ?
Cc1cn2c(=O)c(S(=O)(=O)Nc3ccc(OC(F)(F)F)cc3)c(C)nc2s1 | -16% | i | · | · | ·
COc1ccc(OC)c(-c2ccnc(-n3ncc(C(=O)N4CCN(CCO)CC4)c3C3CC3)n2)c1 | -4% | -11% | · | · | ·
Cc1nccn1CC(O)COc1ccccc1 (stereo not drawn) | -6% | · | 24% | 2% | ?
CCC(C)C1NC(=O)C(Cc2ccc(O)cc2)NC(=O)C(N)CSSCC(C(=O)N2CCCC2C(=O)NC(CC(C)C)C(=O)NCC(N)=O)NC(=O)C(CC(N)=O)NC(=O)C(CCC(N)=O)NC1=O (stereo not drawn) | · | · | 2% | · | ?
O=C(CNCCC1=CCCCC1)Nc1ccccc1N1CCCCC1 | · | · | 13µM* | -2% | 12%
CC(C)(C)OC(=O)N1CCC(CC2CC(c3ccccc3)=NO2)(C(=O)NCc2ccccc2)CC1 (stereo not drawn) | -19% | 1% | 0.26µM* | -3% | ?
OC(CNCc1ccc(Cl)cc1)(c1ccccc1)c1ccc(F)cc1 (stereo not drawn) | -3% | ? | 13µM* | -7% | ?
CCN1CCCC1CNC(=O)CSCc1nc(-c2ccccc2C)oc1C (stereo not drawn) | · | · | ? | 17% | -4%
Cc1ccc(S(=O)(=O)N2CCN(C(=O)CCc3nc4ccccc4c(=O)[nH]3)CC2)c(C)c1 | ? | -9% | ? | 10% | 12µM*
COc1cc(Nc2nc(SCc3ccccc3Cl)nc3ccccc23)cc(OC)c1 | -7% | -4% | · | · | ·
CCOC(=O)c1ccc(NC(=O)CCc2c(C)nc3c(c(C)nn3C)c2C)cc1 | -9% | -1% | · | · | ·
CCn1c(CNC(=O)c2ccc(OC)cc2)nnc1SCC(=O)Nc1ccc(OC)cc1 | -1% | -5% | · | · | ·
COCCn1c(SCC(=O)Nc2cccc(OC)c2)nnc1-c1ccccc1 | -7% | -23% | -2% | 8% | 2.3µM*
O=c1c(-c2nnc(SCc3ccc(Cl)cc3)o2)cccn1Cc1ccccc1 | · | · | ? | 24% | 13µM*
CCCCOc1ccc(C(=O)Nc2cccc(-n3cnnn3)c2)cc1OC | · | · | ? | -9% | 9.3µM*
CCN(CC)S(=O)(=O)c1ccc(N2CCOCC2)c(NC(=O)Cc2ccc(Cl)cc2)c1 | -7% | -6% | 12µM* | 3% | 12µM*
COc1ccc(C(=O)Nn2c(C)nc3ccccc3c2=O)c(OC)c1 | · | · | 22% | -6% | 1.2µM*
NS(=O)(=O)c1cccc(NC(=O)Nc2ccccc2)c1 | -5% | -16% | 2.1µM* | 16% | 103%
O=C(NCCc1nnc2n1CCN(Cc1ccc(F)cc1)CC2)c1ccco1 | -14% | -3% | · | · | ·
SMILES | VACV Venus inh | VACV mCherry inh | Pf growth 48h | AMA1 RON2 block | Pf growth 96h
Cc1ccc(C)c(S(=O)(=O)C(C#N)c2nc3ccccc3nc2N2CC(C)OC(C)C2)c1 (stereo not drawn) | · | · | 13µM* | 3% | -24%
COC1CCN(Cc2cn(Cc3ccccc3)nc2-c2cc3ccccc3o2)CC1 | -24% | -28% | 10µM* | 0% | 10µM*
COc1ccc(S(=O)(=O)N(CC(=O)NC2CCCCC2)c2ccc(F)cc2)cc1 | -5% | -8% | 33% | 12% | 7.4µM*
Cn1c(=O)c2c(nc(CN3CCc4ccccc4C3)n2CCCO)n(C)c1=O | -4% | -11% | -13% | -15% | 80%
Cc1ccccc1OCC(=O)OCc1cc(=O)n2nc(C3CCCCC3)sc2n1 | 5% | -5% | · | · | ·
Cc1nn(Cc2ccccc2)c(C)c1C=C1C(=O)NC(=O)NC1=O | -5% | -2% | 0% | -21% | 8.3µM*
CCOc1ccc(/C=C/C(=O)N(CC)CC(=O)Nc2c(F)cccc2F)cc1OC | -19% | -15% | · | -1% | ·
Cc1ccc(-c2nc3cc(NC(=O)c4cc(Br)ccc4Cl)ccc3o2)cc1 | 4% | 4% | · | · | ·
Cc1ccc(O)c(Nc2nc3ccccc3c3nncn23)c1 | -4% | -17% | · | · | ·
COc1ccc(-n2cc(CNCCN3CCOC3=O)c(-c3ccccc3Cl)n2)cc1 | 5%[7.34 µM] | -4%[7.34 µM] | -7% | -9% | ?
CSc1nnc(Cn2c(=O)sc3ccccc32)n1CCc1ccccc1 | -8% | -5% | · | -8% | 13µM*
CC(C)c1ccc2oc(-c3cccc(NC(=O)c4ccc5c(c4)OCCO5)c3)nc2c1 | -11% | i | · | · | ·
Cc1ccc(NC(=O)CN(C)S(=O)(=O)c2cccc3cccnc23)cc1C | -7% | -24% | 15% | -9% | 13µM*
CC(c1ccon1)N(C)C(=O)c1cnn(-c2ncc3c(n2)-c2ccccc2CC3)c1C1CC1 (stereo not drawn) | -23% | -20% | · | · | ·
COc1ccc(C(=O)/C(=C\c2sccc2C)c2nc3ccccc3o2)cc1 | · | · | ? | · | 3.3µM*
O=C(Nc1ccccc1)N(Cc1ccc(Cl)cc1)CC(O)C(F)(F)F (stereo not drawn) | -22% | -11% | 15µM* | -5% | 6%
C(=N\Nc1nc(-c2ccccn2)nc2ccccc12)/c1ccccc1 | · | · | 4.7µM* | · | 2.1µM*
C=CCc1ccccc1OCC(O)CN(C(C)C)C(C)C (stereo not drawn) | -19% | -7% | ? | -2% | 231%
CNc1nc(N/N=C/c2cc([N+](=O)[O-])ccc2F)nc(Nc2ccccc2)n1 | · | · | · | 32% | ·
Cc1cccc(NC(=O)c2cc(-c3cc(C)cc(C)c3O)n[nH]2)c1 | · | · | ? | 140% | ?
Cc1ccc(C)c(NC(=O)Cc2coc3cc(C)cc(C)c23)c1 | -6% | 0% | · | · | ·
COC(=O)c1cc2oc(C)cc2n1CC(=O)N1CCCc2ccccc21 | · | · | ? | -13% | 6.6µM*
